This note sets out measurements from PubChem BioAssay (NCATS).

Results filed as inconclusive are left out. Entries that show only a call come without a potency. Calls of active or inactive are those of the source. Calls follow the shape of the dose curve; as a rule, active = well fitted activation curve with a large enough effect; inconclusive = small, poorly fitted or top-dose-only effect; inactive = flat fitted curve, though single readings scatter.
Potency is read from the fitted curve at half-maximal effect.

This assay can be described thus: HEK293 18hr Apoptosis Induction qHTS against the NCATS CANVASS Library (AID 1347357). The note with it: HEK293 caspase-3/7 Caspase-Glo luminescence; series mostly up to 46.1 µM. An excerpt: Natural products and their derivatives continue to be wellsprings of nascent therapeutic potential. However, many laboratories have limited resources for biological evaluation, leaving their previously isolated or synthesized compounds largely or completely untested. To address this issue, the Canvass library of natural products was assembled (https://tripod.nih.gov/canvass), in collaboration with academic and industry researchers, for quantitative high-throughput screening (qHTS) across a diverse set of cell-based and biochemical assays. The pure (>85% purity by liquid chromatography/mass spectrometry [LC/MS]) Canvass library of 346 natural products were submitted by 45 academic laboratories and companies around the world. We collected pure natural products to circumvent deconvolution and structure elucidation due to time and resource limitations. The library was formatted into 1536-well plates and evaluated in 50 qHTS (in an 11-pnt concentration series) bioassays with broad scope of disease-relevant mechanisms. The resulting data set from 50 different assays was then systematically analyzed to identify overall trends and specific natural products with interesting biological activities. Reported herein are the results of each individual qHTS and their corresponding assay protocol. The Caspase-Glo (R) (Promega) is a homogeneous, luminescent assay that measures caspase activity. The detection substrate contains tetrapeptide sequence DEVD in an "add-mix-measure" format. The reagent generates a luminescent signal produced by a thermostable luciferase. The luminescence is proportional to the amount of caspase activity in the assay reaction. National Center for Advancing Translational Sciences (NCATS), Rockville, MD National Institute of Health (NIH), Bethesda, Maryland
Cancer Cell Apoptosis Assay 1. In a 1536 well, white solid bottom tissue culture plates (Corning 7494), HEK293 cancer cells in DMEM + 10% FBS + 1% P/S media were dispensed in each well at a final concentration of 500 cells / well (5uL volume) using the Multidrop Combi (Thermo Fisher Scientific) dispenser. 2. Compounds were pin transferred (~23nL volume) via Wako Pin-tool (Wako Automation, Richmond VA) equipped with a 1536 pin head. The assay plates were treated with compounds in a concentration series with a final concentration range of 0.17nM to 103uM. 3. Doxorubicin was used as a control in a 16pnt titration (1mM; 1:2 dilution; 16-points; n = 2; column 3, rows 1 - 32) and was pin transferred via Wako Pin-tool equipped with a 1536 pin head. The final concentration range of doxorubicin is 0.1nM - 4uM. 4. The assay plates were incubated for 18 hours at 37 degrees C/5% CO2/95% Rh. 5. 3uL Caspase-Glo 3/7 (R) (Promega) detection reagent was then added to the assay plates (columns 2 - 48, rows 1 - 32) and incubated at room temperature, covered from light, for 15 min. 6. Luminescence signal was acquired via the ViewLux plate reader (PerkinElmer) using a clear filter, 20 second exposure and 2x binning settings.
For `CNCCc1ccccc1`, the Potency result was “inactive”.
With `NCCc1ccccc1` the entry was “inactive”.
With `C[C@@H]1CC[C@@H](c2ccoc2)N2C[C@@]3(CC[C@@H]12)CS[C@@]1(CC[C@H]2[C@H](C)CC[C@@H](c4ccoc4)N2[C@@H]1O)C3` the figure was 8.33 µM (active); with `CC1=CC2CC[C@@H]3[C@@H](C)C[C@H](C)[C@@H](C1)N23` (stereo not given in full), “inactive”.
With `CCCC[C@@H]1CC[C@H]2CCCC(CCC)N12` (stereo not given in full) the entry was “inactive”; with `CN1C(=O)[C@]23CC4C(C)(C)[C@@]5(C[C@@]41CN2CC[C@@]3(C)O)C(=O)Nc1c5ccc2c1OC=CC(C)(C)O2` (stereo not given in full), “inactive”.
Turning to `CCC[C@H]1CC[C@H]2[C@H](C)CCC[C@H]2N1`, the Potency entry was “inactive”.
With `COC(=O)C1=C2Nc3ccccc3[C@@]23CCN2CC(C(C)=O)C1C[C@H]23` (stereo not given in full) the entry was “inactive”; with `CCCCC[C@@H]1OC(=O)[C@@H](C)N(C)C(=O)[C@H](CCCCC)OC(=O)C(C)N(C)C(=O)[C@H](CCCCC)OC(=O)[C@@H](C)N(C)C(=O)[C@H](CCCCC)OC(=O)C(C)N(C)C1=O` (stereo not given in full), “inactive”; with `CC=C1CN(C=O)[C@H]2C[C@@H]1[C@@H](C(=O)OC)[C@@]13CCOC21Nc1ccccc13` (stereo not given in full), “inactive”.
With `c1ccc2c3c([nH]c2c1)CNCC3` the entry was “inactive”; with `COc1ccc(C23Oc4cc(OC)cc(OC)c4[C@](O)([C@H](c4ccccc4)C2C(=O)NCCCCNC(=O)c2ccccc2)[C@@H]3O)cc1` (stereo not given in full), “inactive”; with `CC1=CC(=O)C2=C(C)C[C@H](O)[C@@H]3[C@H](OC(=O)[C@@H]3C)[C@@H]12`, “inactive”.
For `CNCCc1ccc(O)cc1` the value was “inactive”.
On to `CO[C@@H](/C=C/CC/C=C/C(=O)O)[C@@H](O)[C@H](C)[C@@H](O)/C(C)=C/[C@H](C)C(=O)CCCC1CC(=O)NC(=O)C1`, for which the Potency entry is “inactive”.
With `CCC(=O)CCCCC[C@@H]1NC(=O)[C@H]2CCCCN2C(=O)[C@H]([C@@H](C)CC)NC(=O)[C@H](Cc2cn(OC)c3ccccc23)NC1=O` the entry was “inactive”; with `C/C=C1/CN2CC[C@]34C(=Nc5ccccc53)[C@@H]2C[C@@H]1[C@H]4C(=O)OC`, “inactive”; with `C=C1[C@@H](C)[C@H]2[C@H](Cc3ccccc3)NC(=O)[C@]23OC(=O)/C=C/[C@H](O)CCC[C@@H](C)C/C=C/[C@H]3[C@@H]1O`, “inactive”.
For the compound `O=C(c1ccccc1O)c1[nH]c(Cl)c(Cl)c1-n1c(C(=O)c2ccccc2O)cc(Cl)c1Cl`, the Potency result was “inactive”.
For `CO[C@@H](/C=C/CC/C=C/C(=O)O)[C@@H](O)[C@H](C)/C=C(\C)[C@@H](O)[C@H](C)C(=O)CCCC1CC(=O)NC(=O)C1`, the Potency entry is “inactive”.
With `C[C@]12CC(O)C3[C@@H](CCC4C[C@@H](O)CC[C@@]43CO)[C@@]1(O)CCC2C1=CC(=O)OC1` (stereo not given in full) the entry was “inactive”.
In the case of `COc1ccc2c3c([nH]c2c1)C(C)=NCC3`, the Potency entry is “inactive”.
With `COc1ccc2c(c1)[nH]c1c(C)nccc12` the entry was “inactive”.
With `CCN1C[C@]2(C)CC[C@H](O)[C@]34C1C(C[C@H]23)[C@@]12CC[C@H](CC14)[C@](O)(COC(=O)c1ccc(OC)c(OC)c1)[C@H]2O` (stereo not given in full) the entry was “inactive”; with `CC[C@@H]1CN2CC[C@@]3(O)C(=Nc4cccc(OC)c43)[C@@H]2C[C@@H]1/C(=C\OC)C(=O)OC`, “inactive”.
For `CO[C@H](c1ccccc1)[C@H]1NC(=O)C(C)NC(=O)C(C[C@@H](C)CO)N(C)C(=O)[C@@H](C(O)c2cn(C(C)(C)C3CO3)c3ccccc23)NC(=O)C(C(C)C=C(C)C)NC(=O)C(CC(C)C)N(C)C(=O)C(C(C)C)NC1=O` (stereo not given in full) the value was “inactive”; for `CC(=O)N[C@H]1CCN2CCC[C@H]12`, “inactive”.
As for `CN(C)Cc1c[nH]c2ccccc12`, the Potency entry was “inactive”.
On to `CCN1C[C@]2(C)CC[C@@H](O)[C@]34C1[C@H](C[C@H]23)C12CCC(CC14)[C@](O)(CO)[C@H]2O` (stereo not given in full), for which the Potency result was “inactive”.
With `CNCCc1c[nH]c2ccccc12` the entry was “inactive”.
